# Laboratory results reported in the supplement of paper PMC8728848.
# The sample as a whole holds a higher share of the strongest signals than the screen did.
# B1: Galatrox (Botrops atrox), P0DM53 (protein)
# chain: NNCPQDWLPMNGLCYKIFDELKAWKDAEMFCRKYKPGCHLASIILYGESPEWAEGHSEVWLGLWDKKKDFSWEWTDR
# Columns and labels:
# Experiment in all cases: glycan array binding signal (z-score within array); higher = stronger binding
# Conditions in all cases: glycan notation: IUPAC condensed, linker removed
# [1] = target: Fuc(a1-2)Gal(b1-3)GlcNAc(b1-3)[Fuc(a1-3)[Gal(b1-4)]GlcNAc(b1-6)]Gal(b1-4)Glc
# In short: (§1)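 Columns mapping to the same glycan were averaged after glycan names were converted to IUPAC-condensed notation. The data come from 3228 arrays in the Consortium for Functional Glycomics database, limited to those with an available protein sequence. Binding is reported as a within-array Z-score averaged across arrays of one protein sequence and across linkers.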
# [2] = target: Fuc(a1-2)Gal(b1-4)GlcNAc(b1-3)GalNAc
# In short: as §1
# [3] = target: Fuc(a1-2)Gal(b1-4)[Fuc(a1-3)]GlcNAc
# In short: as §1
# [4] = target: Fuc(a1-2)Gal(b1-4)[Fuc(a1-3)]GlcNAc(b1-2)Man(a1-3)[Fuc(a1-2)Gal(b1-4)[Fuc(a1-3)]GlcNAc(b1-2)Man(a1-6)]Man(b1-4)GlcNAc(b1-4)GlcNAc
# In short: as §1
# [5] = target: Fuc(a1-2)[GalNAc(a1-3)]Gal
# In short: as §1
# Gal(a1-3)Gal(b1-4)GlcNAc = target: Gal(a1-3)Gal(b1-4)GlcNAc
# In short: as §1
# Gal(a1-6)Glc = target: Gal(a1-6)Glc
# In short: as §1
# Gal(b1-3)Gal(b1-4)GlcNAc = target: Gal(b1-3)Gal(b1-4)GlcNAc
# In short: as §1
# [6] = target: Gal(b1-3)GlcNAc(b1-3)Gal(b1-4)Glc
# In short: as §1
# [7] = target: Gal(b1-3)[Fuc(a1-4)]GlcNAc(b1-2)Man(a1-3)[Gal(b1-3)[Fuc(a1-4)]GlcNAc(b1-2)Man(a1-6)]Man(b1-4)GlcNAc(b1-4)[Fuc(a1-6)]GlcNAc
# In short: as §1
# [8] = target: Gal(b1-3)[GlcNAc(b1-6)]GalNAc
# In short: as §1
# [9] = target: Gal(b1-4)GlcNAc(a1-6)Gal(b1-4)GlcNAc
# In short: as §1
# [10] = target: Gal(b1-4)GlcNAc(b1-2)Man(a1-3)[Gal(b1-4)GlcNAc(b1-2)Man(a1-6)]Man(b1-4)GlcNAc(b1-4)GlcNAc
# In short: as §1
# [11] = target: Gal(b1-4)GlcNAc(b1-2)Man(a1-3)[Man(a1-6)]Man(b1-4)GlcNAc(b1-4)GlcNAc
# In short: as §1
# [12] = target: Gal(b1-4)GlcNAc(b1-2)Man(a1-6)[Man(a1-3)]Man(b1-4)GlcNAc(b1-4)GlcNAc
# In short: as §1
# [13] = target: Gal(b1-4)GlcNAc(b1-2)[Gal(b1-4)GlcNAc(b1-4)]Man(a1-3)[Gal(b1-4)GlcNAc(b1-2)Man(a1-6)]Man(b1-4)GlcNAc(b1-4)GlcNAc
# In short: as §1
# [14] = target: Gal(b1-4)GlcNAc(b1-3)Gal(b1-4)GlcNAc
# In short: as §1
# [15] = target: Gal(b1-4)GlcNAc(b1-3)Gal(b1-4)GlcNAc(b1-3)Gal(b1-4)GlcNAc
# In short: as §1
# [16] = target: Gal(b1-4)GlcNAc(b1-3)Gal(b1-4)[Fuc(a1-3)]GlcNAc(b1-3)Gal(b1-4)[Fuc(a1-3)]GlcNAc
# In short: as §1
# [17] = target: Gal(b1-4)GlcNAc(b1-3)[Gal(b1-4)GlcNAc(b1-6)]Gal(b1-4)GlcNAc
# In short: as §1
# [18] = target: Gal(b1-4)GlcNAc(b1-6)GalNAc
# In short: as §1
# Gal3S(b1-3)GlcNAc = target: Gal3S(b1-3)GlcNAc
# In short: as §1
# Kdn(a2-6)Gal(b1-4)GlcNAc = target: Kdn(a2-6)Gal(b1-4)GlcNAc
# In short: as §1
# [19] = target: Man(a1-2)Man(a1-3)[Man(a1-2)Man(a1-6)]Man
# In short: as §1
# [20] = target: Man(a1-2)Man(a1-3)[Man(a1-2)Man(a1-6)]Man(a1-6)[Man(a1-2)Man(a1-2)Man(a1-3)]Man
# In short: as §1
# [21] = target: Neu5Ac(a2-3)Gal(b1-3)GlcNAc6S
# In short: as §1
# [22] = target: Neu5Ac(a2-3)Gal(b1-4)[Fuc(a1-3)]GlcNAc(b1-3)Gal(b1-4)GlcNAc
# In short: as §1
# [23] = target: Neu5Ac(a2-3)Gal(b1-4)[Fuc(a1-3)]GlcNAc6S
# In short: as §1
# Neu5Ac(a2-3)GalNAc = target: Neu5Ac(a2-3)GalNAc
# In short: as §1
# [24] = target: Neu5Gc(a2-3)Gal(b1-3)GlcNAc
# In short: as §1
binder,measurement,setting,value
B1,glycan array binding signal (z-score),[1],-0.364
same,glycan array binding signal (z-score),[2],-0.36
same,glycan array binding signal (z-score),[3],-0.364
same,glycan array binding signal (z-score),[4],0.123
same,glycan array binding signal (z-score),[5],-0.357
same,glycan array binding signal (z-score),Gal(a1-3)Gal(b1-4)GlcNAc,-0.137
same,glycan array binding signal (z-score),Gal(a1-6)Glc,-0.37
same,glycan array binding signal (z-score),Gal(b1-3)Gal(b1-4)GlcNAc,3.61
same,glycan array binding signal (z-score),[6],0.413
same,glycan array binding signal (z-score),[7],-0.333
same,glycan array binding signal (z-score),[8],-0.192
same,glycan array binding signal (z-score),[9],3.28
same,glycan array binding signal (z-score),[10],1.27
same,glycan array binding signal (z-score),[11],0.001
same,glycan array binding signal (z-score),[12],1.15
same,glycan array binding signal (z-score),[13],3.31
same,glycan array binding signal (z-score),[14],3.16
same,glycan array binding signal (z-score),[15],3.28
same,glycan array binding signal (z-score),[16],3.31
same,glycan array binding signal (z-score),[17],4.18
same,glycan array binding signal (z-score),[18],2.44
same,glycan array binding signal (z-score),Gal3S(b1-3)GlcNAc,-0.363
same,glycan array binding signal (z-score),Kdn(a2-6)Gal(b1-4)GlcNAc,0.063
same,glycan array binding signal (z-score),[19],-0.378
same,glycan array binding signal (z-score),[20],-0.369
same,glycan array binding signal (z-score),[21],-0.36
same,glycan array binding signal (z-score),[22],2.3
same,glycan array binding signal (z-score),[23],-0.373
same,glycan array binding signal (z-score),Neu5Ac(a2-3)GalNAc,-0.364
same,glycan array binding signal (z-score),[24],-0.368
